Hits are enriched below; roughly 3.5% of the tested compounds scored in any of these assays.
GPR151 activ – activates the human receptor GPR151 | AID 1508602 | activation, % at 11.2 µM | Q8TDV0 | actives 1% (n = 650,000) | PathHunter beta-arrestin GPR151 cells, luminescence; in the data active = activation above about 4.9%;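 note: 0% = median of compound wells and 100% = cells with positive control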
MITF primary – inhibitors of human MITF; inhibition, % at 2.6 µM; actives 0.91% (n = 650,000); O75030; AlphaScreen MITF homodimerization, bead proximity signal; in the data active = inhibition above about 50%;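 note: 0% = vehicle wells with protein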
TEAD-YAP block – TEAD-YAP interaction inhibition; actives 1.4% (n = 640,000); HEK-TIYL cells, TEAD-Gal4/YAP UAS-luciferase luminescence; AID 1259422; inhibition, % at 9.12 µM; in the data active = inhibition above about 32%;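 note: 0% = median of test compound wells and 100% = reference inhibitor wells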
FBW7 activator – human FBW7 E3 ligase activation, primary screen | AID 1259310 | normalized activity (activation), % at 26.1 µM | actives 0.13% (n = 650,000) | Q969H0 | AlphaScreen FBW7–phospho-cyclin E peptide binding, activator screen; in the data active = normalized activity above about 1.9%;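 note: purified mutant Fbw7 with reduced substrate affinity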
Target sequence (Q969H0 whole entry, looked up): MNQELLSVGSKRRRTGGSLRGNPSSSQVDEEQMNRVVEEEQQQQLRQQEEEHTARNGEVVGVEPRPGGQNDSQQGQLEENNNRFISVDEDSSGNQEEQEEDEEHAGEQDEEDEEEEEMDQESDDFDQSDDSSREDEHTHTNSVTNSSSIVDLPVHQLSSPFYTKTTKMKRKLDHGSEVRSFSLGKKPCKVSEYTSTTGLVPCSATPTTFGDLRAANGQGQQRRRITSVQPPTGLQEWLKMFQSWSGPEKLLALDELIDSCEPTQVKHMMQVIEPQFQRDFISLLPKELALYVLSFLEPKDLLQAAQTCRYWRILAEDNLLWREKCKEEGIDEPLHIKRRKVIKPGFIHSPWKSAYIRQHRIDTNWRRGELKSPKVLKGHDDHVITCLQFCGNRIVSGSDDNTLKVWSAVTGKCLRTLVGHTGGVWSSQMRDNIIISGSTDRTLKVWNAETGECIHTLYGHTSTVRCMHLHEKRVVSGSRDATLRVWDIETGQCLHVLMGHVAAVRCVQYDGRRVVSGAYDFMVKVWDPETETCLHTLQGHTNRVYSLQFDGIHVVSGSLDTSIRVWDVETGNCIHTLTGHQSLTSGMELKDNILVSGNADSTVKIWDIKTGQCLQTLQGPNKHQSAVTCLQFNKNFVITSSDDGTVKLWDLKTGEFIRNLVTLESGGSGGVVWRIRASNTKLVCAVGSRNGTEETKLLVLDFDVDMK
* hit, by the source's call.

SMILES	GPR151 activ	MITF primary	TEAD-YAP block	FBW7 activator
COc1ccc(CCNc2nc(NCc3cccnc3)ncc2C)cc1	1	2	40*	0
COc1ccc(CCNc2nc(-c3ccc(C(=O)NC4CC4)cc3)nc3c2ncn3C2CCCCC2)cc1	1	7	51*	0
Cc1ccc(C)c(NC(=O)CN(C)C(=O)CCl)c1	-1	-1	73*	0
Clc1ccc2c(N3CCOCC3)nc(CN3CCN(Cc4ccsc4)CC3)nc2c1	-1	10	1	0
CS(=O)(=O)C1=NN2C(=N)/C(=C\c3ccc(Br)o3)C(=O)N=C2S1	3	79*	-10	0
O=C(N/N=C/c1ccccc1F)C(=O)Nc1ccc(F)cc1	-1	0	-1	0
O=C(NCc1nc2ccccc2[nH]1)c1ccnc(-c2ccc(N3CCOCC3)nc2)c1	-2	6	32*	0
CCOC(=O)c1[nH]c(C)c(C(=O)c2cc(F)ccc2F)c1C	1	4	45*	0
O=c1[nH]c(C2CC2)nc2cc(-c3cnn(-c4ccc(Cl)cc4)c3)ccc12	0	10	60*	1
COc1ccc(C(=O)[C@@H]2[C@@H](c3cccs3)C(C#N)(C#N)[C@H]3C=Cc4ccccc4N23)cc1	1	9	55*	0
CNC(=O)c1cc(Cl)c(OC)c(OC)c1	0	6	6	0
c1ccc(Nc2ncn(-c3ccnc(Nc4ccc(N5CCOCC5)cc4)c3)n2)cc1	0	5	37*	0
COc1cccc(NC(=O)CCNC(=O)c2cn(-c3cccc(OC)c3)c(=O)c3ccccc23)c1	-1	-14	7	0
CCOC(=O)C1=C(O)/C(=C/c2ccc(O)cc2)N=C1C	1	1	8	0
CCOc1ccc(NC(=O)CSc2nc3c(c(=O)n2CC)SC(C)C3)cc1 (stereo unspecified)	-1	3	2	0
CN(C)C(=O)CSc1nnc(-c2ccc3c(c2)OCO3)n1C	0	1	-6	0
O=c1c2cn[nH]c2nc(SCc2cccc([N+](=O)[O-])c2)n1-c1ccc(Cl)cc1	-1	9	-4	1
O=C1C2=C(Nc3[nH]c(=O)[nH]c(=O)c3C2c2ccc(Cl)cc2)c2ccccc21 (stereo unspecified)	0	26	42*	0
Nc1cc(S(=O)(=O)O)c2ncnc3c2c1C(=O)c1ccccc1-3	2	-6	2	0
COc1cccc(-c2cc(C(=O)Nc3cc(C)ccc3O)on2)c1	-2	0	-33	0
CCCNc1ccnc2c(-c3ccsc3)cnn12	-1	17	54*	0
CCOC(CNC(=O)c1c[nH]c2ccc(S(=O)(=O)N3CCc4ccccc43)cc2c1=O)OCC	2	4	19	0
COc1ccc(-c2nc3ccccc3c(=O)n2NCc2ccc(Br)cc2)cc1OC	1	2	-17	0
COc1cc(OC)c(OC)cc1CN(C)C1CCN(C)CC1	0	25	-4	0
CCOC(=O)C(Sc1nc2c(sc(=S)n2-c2c(C)cccc2C)c(=O)n1-c1c(C)cccc1C)C(C)=O (stereo unspecified)	-1	7	14	0
SMILES	GPR151 activ	MITF primary	TEAD-YAP block	FBW7 activator
Cc1sc2nc(C)n(C3CCN(C(=O)c4ccncc4)CC3)c(=O)c2c1C	0	-14	40*	0
COC(=O)C(Cc1ccccc1)NC(=O)C(N)Cc1ccccc1 (stereo unspecified)	3	-2	12	0
COC(=O)C1=CN(CC2CCCO2)C=C(C(=O)OC)C1c1cccc(O)c1 (stereo unspecified)	0	11	3	0
Cn1c(-c2cccc([N+](=O)[O-])c2)cnc1NCc1cccc(O)c1	0	39	-10	0
Cc1sc(NC(=O)C2C3C=CC(C3)C2C(=O)O)c(C(=O)OC(C)C)c1C (stereo unspecified)	0	11	10	0
NS(=O)(=O)c1ccc(CCNC(=O)/C=C/c2ccc3c(c2)OCO3)cc1	1	11	5	0
O=c1c(O)cccc2cc(O)c(O)c(O)c12	3	90*	-6	0
N#CC1CCCc2c1[nH]c1ccc(Cl)cc21 (stereo unspecified)	2	-1	39*	0
CC1CCCN(S(=O)(=O)c2ccc(NC=C(C#N)C#N)cc2)C1 (stereo unspecified)	0	0	-7	0
CC1CN(C(=O)c2c(NC(=O)c3ccccc3Cl)sc3c2CCC(C(C)(C)C)C3)CC(C)O1 (stereo unspecified)	1	1	73*	0
COc1cccc(C2=NN3C(C2)c2cccc(OC)c2OC3c2ccc(SC)cc2)c1 (stereo unspecified)	-1	-5	47*	0
O=C1N/C(=C\c2ccc(O)c(Cl)c2)C(=O)N1Cc1ccc(Cl)cc1	2	-2	0	0
COC(=O)c1c(NC(=O)c2ccc(Cl)cc2Cl)sc(Cc2ccccc2)c1C	0	-3	6	0
O=C(/C=C/Nc1ccccc1F)c1ccccc1	-5	12	61*	0
O=C(N/N=C/c1ccc(O)cc1O)c1ccc[n+]([O-])c1	-1	73*	-8	-1
CCC(C)OC(=O)C1=C(C)NC2=C(C(=O)CC(c3ccccc3)C2)C1c1cccc2ccccc12 (stereo unspecified)	0	6	9	2.2*
Cc1ccc(-c2nnc(-c3ccccc3C)o2)cc1	-3	6	-33	0
COc1ccc(C2CC(c3cccs3)=NN2C(=O)CSc2nnc(CNC(=O)c3ccccc3)n2-c2ccccc2OC)cc1 (stereo unspecified)	0	-4	2	0
O=C(NCC1Cc2cccc(-c3cncnc3)c2O1)C(c1cccnc1)N1CCOCC1 (stereo unspecified)	2	-19	-3	0
COC(=O)c1ccc(/C=N/NC(=O)c2[nH]nc3c2CCc2ccccc2-3)cc1	-2	18	-1	0
Cc1ccc2ccc(C(Nc3ccccn3)c3ccc(C)c(C)c3)c(O)c2n1 (stereo unspecified)	0	9	10	0
COc1ccc2cc3cc(C(=O)NCCCN4CCCCCC4)oc3nc2c1	0	-15	-14	-1
N#Cc1cc2cc3c(cc2nc1NCCCNC(=O)Cc1ccccc1)OCO3	-1	10	34*	0
O=C1/C(=C/c2ccco2)CCc2ccccc21	-3	22	-54	0
CC(=O)c1c(C)[nH]c(C(=O)COC(=O)c2c(C)nn(-c3ccccc3)c2C)c1C	3	22	49*	0
SMILES	GPR151 activ	MITF primary	TEAD-YAP block	FBW7 activator
CCNc1cc(C)nc(Nc2ccc(NC(=O)c3cc(OC)c(OC)c(OC)c3)cc2)n1	-1	12	77*	0
COc1cccc(OC)c1C(=O)N1C[C@@H]2C[C@H]1C(=O)N2c1ccccc1Cl	-1	16	33*	0
COc1ccc(/C=C2\SC(=S)N(CCC(=O)OCCN3CCOCC3)C2=O)cc1	0	12	54*	0
CCN(C(=O)C(C)Oc1ccccc1)C1CCCCC1 (stereo unspecified)	0	-4	7	0
COc1ccc(C2/C(=C(\O)c3ccc(Cl)cc3)C(=O)C(=O)N2c2nc3ccccc3s2)c(OC)c1 (stereo unspecified)	-1	-1	41*	0
OCc1nc2ccc(-c3ccc4nc(CO)[nH]c4c3)cc2[nH]1	-6	15	58*	0
COCCNC(=O)/C(C#N)=C/c1c(Oc2ccccc2OC)nc2c(C)cccn2c1=O	1	5	34*	0
Fc1cc(-c2nc(Nc3ccc(-n4ccnc4)cc3)ncc2F)cc(N2CCOCC2)c1	-1	-4	57*	0
CC1=C(C(=O)Nc2ccc(Cl)cc2)C(c2ccc(Cl)cc2)n2ncnc2N1 (stereo unspecified)	0	-5	-1	0

Screening data: PubChem, The Scripps Research Institute Molecular Screening Center
